Source: PubChem BioAssay (NCATS)
Records with an inconclusive call do not appear. The source made the active and inactive calls. Unless noted, the call rests on the fitted dose curve; in most records, active means well fitted curve in either direction with a large enough effect (not every such curve was filed as active); inconclusive means small, poorly fitted or top-dose-only effect, or another doubt; inactive means flat fitted curve, though single readings scatter. Residues, ends and D or L forms follow the SMILES beside them.

What was measured:
[1] = target: Lysosomal acid glucosylceramidase (Homo sapiens) (UniProt P04062); test: Glucocerebrosidase-p2 (AID 348; in the data active means potency below about 10 µM; further: potency means the concentration at half of the fitted maximal effect); conditions: purified GBA, blue fluorogenic substrate, 40 min
In short: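 Normal human glucocerebrosidase (0.2 nM) with blue fluorogenic substrate (80 uM final) in citrate/phosphate pH 5.9 with 10mM sodium taurocholate, 0.01% tween-20; 40 min RT, NaOH/glycine stop; fluorescence Ex 365/Em 440; AC50 from a titration from 0.6 nM upwards.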

[2] = AP1 Signaling Pathway (AID 357); conditions: ME-180 AP-1-bla reporter, EGF-induced, beta-lactamase ratio, 5 h; at 7.69 µM (top of the series) unless noted;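 further: ME-180 reporter cells stimulated with EGF at its EC50 level; on the % scale 0 is the no-effect control and ±100 the full control effect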
In short: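 In this screen, ME-180 cells in Opti-MEM with 0.5% dialyzed FBS received EC50 EGF and compound titrations for 5 h. AP-1 reporter beta-lactamase was detected via CCF4 ratio, giving AC50 for positive and negative modulators.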

[3] = NFAT Signaling Pathway (AID 444); conditions: Jurkat NFAT-bla M1, carbachol, beta-lactamase ratio, 5 h; at 7.69 µM (top of the series) unless noted;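 further: carbachol stimulus at about its EC50 of 1 µM final; on the % scale 0 is the no-effect control and ±100 the full control effect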
In short: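 Read-out: CCF4 FRET ratio (460 nm/530 nm) after 1 h RT dye loading, used for %activity and AC50 from titration series. Cells: Jurkat NFAT-β-lactamase/M1 line, treated with compound plus 1 uM carbachol for 5 h, 37 °C.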

[4] = Stat Signaling Pathway (AID 446); conditions: ME-180 (cervical carcinoma) SIE beta-lactamase reporter, IL-6 stimulated, 5 h; at 7.69 µM (top of the series) unless noted;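 further: ME-180 cervical cancer cells given 40 pM IL-6 alongside compound; SIE-controlled beta-lactamase reporter measured as 460/530 nm FRET emission ratio; on the % scale 0 is the no-effect control and ±100 the full control effect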
In short: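 FRET read-out (405 nm excitation, 460/530 nm emission) of a beta-lactamase reporter under a STAT-inducible element in ME-180 cervical carcinoma cells. Cells with compound receive 40 pM IL-6 for 5 h. Values are normalised to AC90 stimulation and AC90 JAK-inhibitor controls.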

[5] = target: Glucocorticoid receptor (Homo sapiens) (UniProt P04150); test: GR-GFP Redistribution (AID 450;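 active means compounds whose dose series gives a full or clear partial fitted curve of increased nuclear translocation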; further: potency means the concentration at half of the fitted maximal effect); conditions: U2OS GR-GFP nuclear translocation, laser cytometry, 2 h
[6] = target: Glucocorticoid receptor (Homo sapiens) (UniProt P04150); test: GR-EFC Redistribution (AID 451; calls by dose curve; further: potency means the concentration at half of the fitted maximal effect); conditions: CHO-K1 GR-EFC translocation, beta-gal luminescence, 2 h
In short: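 Translocation of GR-ED fusion to nuclear EA restores b-gal, read by luminescence after 1 h room-temperature detection. Engineered CHO-K1 biosensor cells, 1,000/well, exposed 2 h at 37 C to titrations up to 46 uM final.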

[7] = target: Mitogen-activated protein kinase 10 (Mus musculus) (UniProt Q61831); test: JNK3 AlphaScreen Assay (AID 530); conditions: JNK3 lysate, c-Jun phosphorylation; series mostly up to 11.4 µM;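 further: kinase came from lysate of stimulated human HepG2 cells; signal reports phosphorylation of biotinylated GST-cJun 1-79 at Ser73 with 10 µM ATP; on the % scale 0 is the no-effect control and ±100 the full control effect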
In short: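 Kinase buffer: 20 mM Tris-HCl pH 7.6, 10 mM MgCl2, 1 mM DTT, 0.1 mM Na3VO4, 0.01% Tween-20; ATP 10 uM. Substrate biotin-GST-cJun(1-79), enzyme from activated HepG2 lysates. Detection by Ser73 phospho-antibody AlphaScreen.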

[8] = target: 3',5'-cyclic-AMP phosphodiesterase 4B (Homo sapiens) (UniProt Q07343); test: qHTS Assay for Inhibitors of PDE-IV (AID 607; active means well fitted activation curve with a large enough effect in the main read-out, with a control signal flat, not every such curve was filed as active; further: % of control where 0% means no effect); conditions: HEK293 ACTOne CNG channel cells, membrane potential fluorescence; series mostly up to 22.9 µM
In short: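 Cell-based read-out of cAMP via a modified cyclic nucleotide-gated channel and membrane potential dye (535/590 nm) in HEK293 cells expressing PDE4 endogenously. Compounds tested up to 22.9 uM final; 100 uM RO 20-1724 reference.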

Glucocorticoid receptor (Homo sapiens), sequence (P04150 whole entry, looked up, the tested form may be a part): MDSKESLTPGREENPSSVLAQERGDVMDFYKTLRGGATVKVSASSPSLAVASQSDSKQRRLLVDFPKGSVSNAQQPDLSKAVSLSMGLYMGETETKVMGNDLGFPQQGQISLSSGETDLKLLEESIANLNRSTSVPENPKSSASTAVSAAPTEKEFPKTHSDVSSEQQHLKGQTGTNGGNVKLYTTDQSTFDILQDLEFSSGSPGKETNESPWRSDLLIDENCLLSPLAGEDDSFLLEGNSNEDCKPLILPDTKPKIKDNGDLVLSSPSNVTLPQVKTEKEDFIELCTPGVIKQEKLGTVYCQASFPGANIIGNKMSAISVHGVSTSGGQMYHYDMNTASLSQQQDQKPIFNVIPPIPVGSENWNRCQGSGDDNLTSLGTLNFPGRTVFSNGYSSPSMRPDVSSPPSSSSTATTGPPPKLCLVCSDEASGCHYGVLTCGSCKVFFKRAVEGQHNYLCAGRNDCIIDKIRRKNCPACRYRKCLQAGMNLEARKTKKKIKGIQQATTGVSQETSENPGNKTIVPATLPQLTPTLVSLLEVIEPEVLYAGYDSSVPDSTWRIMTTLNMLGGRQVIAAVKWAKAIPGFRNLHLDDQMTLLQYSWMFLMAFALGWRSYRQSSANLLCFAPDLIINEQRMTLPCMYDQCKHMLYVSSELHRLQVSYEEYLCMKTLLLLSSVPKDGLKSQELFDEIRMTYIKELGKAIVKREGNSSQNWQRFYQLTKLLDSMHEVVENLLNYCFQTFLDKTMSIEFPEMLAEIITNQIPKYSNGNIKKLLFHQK
Lysosomal acid glucosylceramidase (Homo sapiens), sequence (P04062 whole entry, looked up): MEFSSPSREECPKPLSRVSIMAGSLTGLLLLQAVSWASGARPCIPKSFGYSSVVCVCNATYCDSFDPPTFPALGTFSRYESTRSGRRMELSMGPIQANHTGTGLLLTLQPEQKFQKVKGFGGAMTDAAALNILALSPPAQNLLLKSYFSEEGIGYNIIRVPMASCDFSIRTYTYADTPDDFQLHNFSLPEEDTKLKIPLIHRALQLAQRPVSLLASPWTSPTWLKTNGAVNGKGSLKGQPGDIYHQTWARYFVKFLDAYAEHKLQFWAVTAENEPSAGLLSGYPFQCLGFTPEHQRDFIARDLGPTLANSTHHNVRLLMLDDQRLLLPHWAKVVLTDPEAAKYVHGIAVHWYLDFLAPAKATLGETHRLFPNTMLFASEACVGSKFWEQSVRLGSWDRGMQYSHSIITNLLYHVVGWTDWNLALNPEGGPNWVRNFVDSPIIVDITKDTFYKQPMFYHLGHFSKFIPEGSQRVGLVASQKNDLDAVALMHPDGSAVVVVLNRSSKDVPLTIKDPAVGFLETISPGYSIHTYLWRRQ
3',5'-cyclic-AMP phosphodiesterase 4B (Homo sapiens), sequence (Q07343 whole entry, looked up): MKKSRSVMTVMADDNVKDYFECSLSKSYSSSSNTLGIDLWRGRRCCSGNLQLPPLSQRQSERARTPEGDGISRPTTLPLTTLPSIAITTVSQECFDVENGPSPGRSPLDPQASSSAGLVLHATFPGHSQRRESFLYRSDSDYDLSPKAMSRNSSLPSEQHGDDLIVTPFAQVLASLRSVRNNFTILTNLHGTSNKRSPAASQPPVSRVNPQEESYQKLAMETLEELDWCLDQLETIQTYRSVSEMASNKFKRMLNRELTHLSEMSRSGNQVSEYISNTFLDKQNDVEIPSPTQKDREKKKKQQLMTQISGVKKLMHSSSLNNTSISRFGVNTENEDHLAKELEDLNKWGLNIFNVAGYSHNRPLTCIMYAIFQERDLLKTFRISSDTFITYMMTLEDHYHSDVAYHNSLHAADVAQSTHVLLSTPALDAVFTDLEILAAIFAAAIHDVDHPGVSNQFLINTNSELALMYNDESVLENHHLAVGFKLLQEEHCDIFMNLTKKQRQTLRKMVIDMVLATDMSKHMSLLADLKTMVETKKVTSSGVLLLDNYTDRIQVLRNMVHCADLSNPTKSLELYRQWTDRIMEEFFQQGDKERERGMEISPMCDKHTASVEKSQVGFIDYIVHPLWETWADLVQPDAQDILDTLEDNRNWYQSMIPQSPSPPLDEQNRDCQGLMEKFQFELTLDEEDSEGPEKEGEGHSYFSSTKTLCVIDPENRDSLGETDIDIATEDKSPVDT

NC1(C(=O)OCc2ccccc2)CCCC1
inactive: Potency [1] > 11.4 µM | activity change, negative = inhibition [2] 8.77% | activity change, negative = inhibition [3] -4.79% | activity, negative = inhibition [4] 3.45% | Potency [5] > 46 µM | Potency [6] > 9.22 µM | Potency [7] | Potency [8]

NNC(=O)CS(=O)(=O)Nc1ncccn1
inactive: Potency [1] > 11.4 µM | activity change, negative = inhibition [2] -0.0437% | activity change, negative = inhibition [3] 3.94% | activity, negative = inhibition [4] -3.75% | Potency [5] > 46 µM | Potency [6] > 9.22 µM | Potency [7] | Potency [8]

C[C@H]1[C@H](C)OC(=O)C[C@H](O)C[C@H](O)C[C@H](O)CC[C@H](O)[C@H](O)CC(=O)C[C@H](O)[C@H](C(=O)O)[C@H](O)C[C@H](O[C@@H]2O[C@@H](C)[C@H](O)[C@@H](N)[C@@H]2O)C=CC=CC=CC=CCCC=CC=C[C@@](C)(O)[C@H]1O
inactive: Potency [1] > 11.4 µM | activity change, negative = inhibition [2] 4.16% | activity change, negative = inhibition [3] 2.48% | activity, negative = inhibition [4] -6.26% | Potency [5] > 46 µM | Potency [6] > 9.22 µM | Potency [7] | Potency [8]

NC(N)=NC[C@H](N)C(=O)O
inactive: Potency [1] > 11.4 µM | activity change, negative = inhibition [2] 1.65% | activity change, negative = inhibition [3] 10.9% | activity, negative = inhibition [4] 0.308% | Potency [5] > 46 µM | Potency [6] > 9.22 µM | Potency [7] | Potency [8]

CC(C)=CCNc1ncnc2c1c(C#N)cn2[C@H]1O[C@@H](CO)[C@@H](O)[C@@H]1O
inactive: Potency [1] > 11.4 µM | activity change, negative = inhibition [2] -1.6% | activity change, negative = inhibition [3] 6.29% | activity, negative = inhibition [4] 10.4% | Potency [5] > 46 µM | Potency [6] > 9.22 µM | Potency [7] | Potency [8]

O=C(O)c1ccc(NCc2nc3cc4ccccc4cc3[nH]2)cc1
inactive: Potency [1] > 11.4 µM | activity change, negative = inhibition [2] -5.67% | activity change, negative = inhibition [3] 14.2% | activity, negative = inhibition [4] -2.42% | Potency [5] > 46 µM | Potency [6] > 9.22 µM | Potency [7] | Potency [8]

O=C(O)C[C@@H](C(=O)O)c1ccccc1[N+](=O)[O-]
inactive: Potency [1] > 11.4 µM | activity change, negative = inhibition [2] 10.5% | activity change, negative = inhibition [3] 13% | activity, negative = inhibition [4] 6.64% | Potency [5] > 46 µM | Potency [6] > 9.22 µM | Potency [7] | Potency [8]

CC(=O)[C@@]1(N=Nc2ccc(S(N)(=O)=O)cc2)CCOC1=O
inactive: Potency [1] > 11.4 µM | activity change, negative = inhibition [2] -8.54% | activity change, negative = inhibition [3] 5.28% | activity, negative = inhibition [4] 6.55% | Potency [5] > 46 µM | Potency [6] > 9.22 µM | Potency [7] | Potency [8]

Nc1nc(N)nc(CC(=O)O)n1
inactive: Potency [1] > 11.4 µM | activity change, negative = inhibition [2] 5.1% | activity change, negative = inhibition [3] 15.8% | activity, negative = inhibition [4] 0.411% | Potency [5] > 46 µM | Potency [6] > 9.22 µM | Potency [7] | Potency [8]

C/C(=N/NC(=O)c1ccncc1)c1ccccc1Cl
inactive: Potency [1] > 11.4 µM | activity change, negative = inhibition [2] 12.5% | activity change, negative = inhibition [3] 8.3% | activity, negative = inhibition [4] -2.05% | Potency [5] > 46 µM | Potency [6] > 9.22 µM | Potency [7] | Potency [8]

CC(C)=CCNc1ncnc2nc[nH]c12
inactive: Potency [1] > 11.4 µM | activity change, negative = inhibition [2] 3.85% | activity change, negative = inhibition [3] 6.81% | activity, negative = inhibition [4] 5.75% | Potency [5] > 46 µM | Potency [6] > 9.22 µM | Potency [7] | Potency [8]

COc1ccc(Oc2ncc3nc(-c4ccc(Cl)cc4)c(=O)n(CCC#N)c3n2)cc1
inactive: Potency [1] > 11.4 µM | activity change, negative = inhibition [2] -25.6% | activity change, negative = inhibition [3] 0.455% | activity, negative = inhibition [4] -7.87% | Potency [5] > 46 µM | Potency [6] > 46 µM | Potency [7] | Potency [8]

NC1(C(=O)NC2(C(=O)O)CCCC2)CCCC1 (HELM PEPTIDE1{[NC1(C(=O)[*:2])CCCC1].[O=C(O)C1(N[*:1])CCCC1]}$$$$V2.0)
inactive: Potency [1] > 11.4 µM | activity change, negative = inhibition [2] 2.4% | activity change, negative = inhibition [3] -2.57% | activity, negative = inhibition [4] 8.97% | Potency [5] > 46 µM | Potency [6] > 9.22 µM | Potency [7] | Potency [8]

C#CCOC(=O)[C@H](N)CC(N)=O
inactive: Potency [1] > 11.4 µM | activity change, negative = inhibition [2] 0.665% | activity change, negative = inhibition [3] 13.9% | activity, negative = inhibition [4] -0.998% | Potency [5] > 46 µM | Potency [6] > 9.22 µM | Potency [7] | Potency [8]

Cc1nc([N+](=O)[O-])cn1-c1nc2ccccn2c1[N+](=O)[O-]
inactive: Potency [1] > 11.4 µM | activity change, negative = inhibition [2] 2.55% | activity change, negative = inhibition [3] -3.74% | activity, negative = inhibition [4] 4.02% | Potency [5] > 46 µM | Potency [6] > 9.22 µM | Potency [7] | Potency [8]

C[C@@H](CCC(=O)O)C(=O)O
inactive: Potency [1] > 11.4 µM | activity change, negative = inhibition [2] 3.57% | activity change, negative = inhibition [3] 5.4% | activity, negative = inhibition [4] 0.834% | Potency [5] > 46 µM | Potency [6] > 9.22 µM | Potency [7] | Potency [8]

COc1ccc(Cc2ccc3[nH]c(=O)cc(C)c3c2)cc1S(=O)(=O)O
inactive: Potency [1] > 11.4 µM | activity change, negative = inhibition [2] 7.37% | activity change, negative = inhibition [3] 8.36% | activity, negative = inhibition [4] 5.41% | Potency [5] > 46 µM | Potency [6] > 9.22 µM | Potency [7] | Potency [8]
